Data taken from the supplement of paper PMC10681739.

biological target: RUNX1 (UniProt Q01196); test: RUNX1 binding intensity (PBM fluorescence), RUNX1 alone (arbitrary fluorescence units); higher = stronger binding; conditions: RUNX1 concentration 2 nM; ETS1 concentration 0 nM
Procedure: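 Cooperative gcPBM on 36-bp genomic probes with neighbouring ETS1 and RUNX1 sites. Recombinant human RUNX1 (2 nM) was incubated alone or with ETS1 (25 nM) and detected with anti-RUNX1 antibody plus Alexa488 secondary. Values are medians over 4 replicate spots; the RUNX1+ETS1 data were normalised to the RUNX1-only data. The probes sit in constant array flanks that are not printed.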
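For RUNX1 binding intensity (PBM fluorescence), RUNX1 alone in this document: Full-length recombinant human RUNX1 bound to double-stranded 36-bp genomic probes on a high-density microarray, scored as Alexa488 fluorescence per spot via anti-RUNX1 antibody, median of four replicate spots.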

RUNX1, sequence (Q01196 whole entry): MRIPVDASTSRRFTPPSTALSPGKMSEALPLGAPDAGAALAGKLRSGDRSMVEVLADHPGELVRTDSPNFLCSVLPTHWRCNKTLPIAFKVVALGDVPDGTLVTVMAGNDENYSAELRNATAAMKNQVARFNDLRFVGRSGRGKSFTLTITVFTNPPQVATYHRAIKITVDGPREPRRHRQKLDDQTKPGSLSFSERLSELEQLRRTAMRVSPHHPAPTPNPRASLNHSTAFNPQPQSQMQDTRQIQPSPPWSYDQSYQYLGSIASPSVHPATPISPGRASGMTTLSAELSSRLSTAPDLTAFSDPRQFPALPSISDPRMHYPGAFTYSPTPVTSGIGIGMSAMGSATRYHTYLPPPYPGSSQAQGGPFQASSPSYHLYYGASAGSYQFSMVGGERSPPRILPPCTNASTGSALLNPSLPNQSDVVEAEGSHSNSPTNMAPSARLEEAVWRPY

In order of falling RUNX1 binding intensity:
1. GAGGGAGCAGTTCCGGGTGCGGTGCGCGCCAGGGGC  1650
2. CCTCCGGAACGGCGCGGGGGATTGTGGGGTGTAGGG  910
3. GAGGGACAGGATGCCGCCAGGAACCACAAGAGCTTC  844
4. CAGTTTATCCTGTGAGAGCCTTGTGGTTCCTACTAA  773
5. TTGCTCGGCTTCCTGGAGCTGTGGTCCGTGTGGGCT  708

biological target: RUNX1 (UniProt Q01196); test: TF binding intensity (PBM fluorescence), negative control probe (arbitrary fluorescence units); higher = stronger binding; conditions: not given
Procedure: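 gcPBM negative-control 36-bp genomic probes lacking TF binding sites. Each was incubated with recombinant human ETS1 or RUNX1 alone and detected by antibody fluorescence. Values are medians over replicate spots (4 spots for the ETS1-RUNX1 arrays, 3 for the ETS1-ETS1 array). The probes sit in constant array flanks that are not printed.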

In order of falling TF binding intensity:
1. AGGAGGAGATGGGACAGGAAGGAATAGATGGGAGCA (protein concentration 2 nM)  1720
2. TCGAACAGAATGGAACGGAACGGAACGGAGCGTAAC (protein concentration 2 nM)  1650
3. ATTCCATTCCAATCCTTTCCGCTCGGCTAAATTCCT (protein concentration 2 nM)  1450
4. GCTCCATCACCTCCTCTTCCGGTCCCTCCTCTAGGG (protein concentration 2 nM)  1160
5. AAGTAAGCCCCGCCCCGGAACGGGCAGAAGTAGAGG (protein concentration 2 nM)  1060
6. TCTCCGCGCATTTTATTTCCGGTTCTGAGGACGCCG (protein concentration 2 nM)  1040
7. TATCACTTCTGGCGAAGGAAATGGAAGAATCTATGG (protein concentration 2 nM)  1010
8. ATTTCTGTGCAGTCACTTCCTCTTCTTAGGTCATAG (protein concentration 2 nM)  1010
9. CCATGATGTTTGTGATTTCCGGCAGATGATGAGTAA (protein concentration 2 nM)  970
10. CTCACCAGTCACCCCAGGAAACTCTGCCCCTTTACA (protein concentration 2 nM)  950
11. CAACGTTCTTCTGTTCTTCCGTCTGTCGACCGAACT (protein concentration 2 nM)  945
12. GCACACAAGGCAGTGTTTCCGGGACAGAGGGTGGGC (protein concentration 2 nM)  937
13. CCCTGCAGCGCGTCCTTTCCGGCCCGCCCCATGCAC (protein concentration 2 nM)  922
14. TTGCCCGTCACTTGAGTTCCGCCTCCTCTGCTCCTC (protein concentration 2 nM)  922
15. ATCAAGGCGCGGCGGCGGAAAAATGTGAAATGGCTT (protein concentration 2 nM)  920
16. GGCCAGAGGAGGGCGCGGAAGTGTTGCCTGGGTGAG (protein concentration 2 nM)  917
17. GAAAAACAGACAGACAGGAAGAGAGAGAGACAGACA (protein concentration 2 nM)  903
18. CTCAGCGGCCGAACCCGGAAGTTCGGGGCCGAGTTC (protein concentration 2 nM)  901
19. CTCACACCCAGTCCCAGGAAGCGAGCCCCACGTCGC (protein concentration 2 nM)  894
20. TGAAAAAGGGGAGGGCGGAAGTGACGAGCCGTAGCC (protein concentration 2 nM)  891
21. GGTGTCAAAGCCGAGCGGAAGCGGGGCTGGAATTGG (protein concentration 2 nM)  891
22. GTTCCAGAAACGTCACATCCGGCGCCCGCTCCGCCC (protein concentration 2 nM)  890
23. GTGTTTTGCAGCGAAAGGAAATCTCGCTCTTCGGAA (protein concentration 2 nM)  882
24. TCGGCGGCGGAGCACCGGAAGTTCTGCAGCACTGGC (protein concentration 2 nM)  880
25. GTCCAGGCAAGAAACAGGAAGTGTGTCATGCACAGA (protein concentration 2 nM)  870
26. CTGCTCGGCCAGGTCCGGAAAGAGAGAACGGGCTGG (protein concentration 2 nM)  859
27. GCCTCACAAAAGAACAGGATGTTGTTGATTTGTCAC (protein concentration 2 nM)  828
28. ACGCTGCGCATGCGCCGGAAGTTGCAGCCGTGAAGC (protein concentration 2 nM)  811
29. TCTGAAGGAGCCGGGCGGAAAGAAGCCGAGGCGCGC (protein concentration 2 nM)  798
30. CAGGCTCGACACGGGCGGAACAAACGGGCTCCACTA (protein concentration 2 nM)  769
31. GGGCCTGCGCGCGCACTTCCGCTCTCCCCTCCGGCT (protein concentration 2 nM)  759
32. TCTGGACGATGCAGTTTTCCGGTATACGCGACGCTA (protein concentration 2 nM)  727
